A selection: hits, their analogues and other compounds. The true share with any hit is near 2.3%.
GLS inhibitor: qHTS for Inhibitors of Glutaminase (GLS); Glutaminase kidney isoform, mitochondrial (Homo sapiens), O94925; AID 624170, 2012; Potency, µM (titrated, usually from 45.5 µM), for inactives: at the top dose activity change, negative = inhibition, most hits filed as inhibitors; GLS enzymatic activity, qHTS titration; 0.21% of 410,000 active; note: % is set by controls: 0 for no effect and ±100 for the full control effect
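Coupled fluorescence readout: glutamate oxidase/HRP/Amplex Red detect glutamate formed by hKGA from L-glutamine (1 mM solution added). Buffer 45 mM KH2PO4 pH 8.2, 0.02% Tween-20; reads at t0 and 30 min RT.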
Glioma ERSR ind: qHTS for Inducers of the Endoplasmic Reticulum Stress Response (ERSR) in Human Glioma: qHTS. U87-MG GRP78 promoter luciferase reporter, 16 h. Potency, µM, without a hit: at the highest dose activation, usual class: activators. 0.02% of 420,000 active; note: series mostly up to about 76 µM; % of control where 0% means no effect; nearly all actives have a fitted effect of over 35% in size
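Stably transfected U87-MG glioma cells carrying a GRP78-based luciferase sensor; 16 h compound incubation. Luminescence end-point read 10 min after Bright-Glo addition at room temperature.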
GLP1R ag: qHTS of GLP-1 Receptor Agonists; HEK293 GLP-1R CRE-luciferase, luminescence, 4-6 h; cells express a hypersensitive GLP-1R form; Potency, µM (titrated, usually from 45.6 µM), inactives show at the top dose activation, hits mostly activators; 0.007% of 380,000 active; AID 624172, 2012; note: % of control where 0% means no effect
PTHR1 agonist: qHTS for PTHR1 Agonists: Primary Screen; Parathyroid hormone/parathyroid hormone-related peptide receptor (Homo sapiens), Q03431; HEK293 GP2 PTHR1 cells, GloSensor cAMP luminescence, 1 h; Potency, µM (doses to about 115 µM), for inactives: at the highest dose activation, actives largely listed as activators; 0.075% of 410,000 active; AID 743266, 2014; note: nearly all actives have a fitted effect of over 55% in size
Target sequence (Q03431 whole entry, looked up): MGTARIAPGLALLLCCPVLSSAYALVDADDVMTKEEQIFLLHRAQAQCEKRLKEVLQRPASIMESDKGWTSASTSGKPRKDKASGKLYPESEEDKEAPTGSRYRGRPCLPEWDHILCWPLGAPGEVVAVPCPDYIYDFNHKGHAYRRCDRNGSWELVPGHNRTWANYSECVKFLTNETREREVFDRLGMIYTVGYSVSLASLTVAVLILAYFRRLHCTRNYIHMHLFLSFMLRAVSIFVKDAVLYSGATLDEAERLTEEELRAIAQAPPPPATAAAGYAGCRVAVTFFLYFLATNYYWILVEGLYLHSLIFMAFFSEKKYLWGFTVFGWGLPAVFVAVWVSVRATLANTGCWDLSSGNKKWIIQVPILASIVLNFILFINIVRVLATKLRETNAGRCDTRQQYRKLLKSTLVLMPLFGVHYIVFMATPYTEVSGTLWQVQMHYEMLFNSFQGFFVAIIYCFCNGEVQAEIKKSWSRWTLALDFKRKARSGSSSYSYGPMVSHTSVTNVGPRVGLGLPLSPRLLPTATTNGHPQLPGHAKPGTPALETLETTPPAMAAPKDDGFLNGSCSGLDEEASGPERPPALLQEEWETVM
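HEK-293-derived GP2 cells expressing PTHR1 and a GloSensor cAMP reporter, 3,000/well, plated overnight, given luciferin plus IBMX (each 0.5 mM as added) for 1 h at 37 °C, then compound for 1 h at 37 °C. Luminescence was read after 15 min at room temperature.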
GLP1R inv ag: qHTS of GLP-1 Receptor Inverse Agonists (Inhibition Mode) | 1.6% of 410,000 active | Potency, µM (titrated, usually from 38.3 µM), inactives show top-dose activity change, negative = inhibition, most hits filed as inhibitors | Glucagon-like peptide 1 receptor (Homo sapiens), P43220 | HEK293 GLP-1R CRE-luciferase, luminescence, 24 h; GLP-1R form is constitutively active; note: % is set by controls: 0 for no effect and ±100 for the full control effect; nearly all actives have a fitted effect of over 55% in size
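HEK293 cells stably co-expressing constitutively active GLP-1R and a cAMP-responsive luciferase reporter were seeded in DMEM with 10% Nu serum, given compounds after 12 h, and incubated 24 h at 37 deg C. Luminescence was then read.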
ALOX12 inh: Primary qHTS assay for inhibitors of human arachidonate 12S-lipoxygenase (ALOX12): Round 2. Polyunsaturated fatty acid lipoxygenase ALOX12 (Homo sapiens), P18054. purified 12hLO, xylenol orange hydroperoxide absorbance. Potency, µM (titrated, usually from 108 µM), without a hit: at the top dose activity change, negative = inhibition, hits mostly inhibitors. 1.1% of 580,000 active. AID 1671190, 2021; note: % is set by controls: 0 for no effect and ±100 for the full control effect
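Hydroperoxide product was detected by ferrous iron/xylenol orange as the 573 to 405 nm absorbance ratio. Arachidonic acid at 40 uM (final) was turned over for 30 min at room temperature by 150 nM human 12hLO, pH 7.0 Hepes buffer, after 15 min compound preincubation.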
Numbers without * were called inactive; ! = not active in a repeat; [ ] = another dose, or the depositor's remark. Calls come from the whole dose curve; as a rule, active = well fitted curve in the direction sought with a large enough effect; inconclusive = small, poorly fitted or top-dose-only effect, or another doubt; inactive = no such curve, though single readings can be large; an effect the other way counts as inactive or inconclusive. Potency is the fitted concentration of half-maximal effect.

How did Cc1ccccc1C(=O)Nc1cccc(NC(=O)c2ccc(C(C)(C)C)cc2)c1 do in these assays?
GLS inhibitor: -5.8%; Glioma ERSR ind: -1.6%; PTHR1 agonist: -1.4%; GLP1R inv ag: 7.94µM*; ALOX12 inh: 12.1%

Results for CCCCNC(=O)c1ccccc1N ?
ALOX12 inh: 3.1%

Results for O=C(c1ccccc1)N(CCCl)C(=O)N(CCCl)C(=O)c1ccccc1 ?
GLS inhibitor: -3.4%; Glioma ERSR ind: -5.4%; GLP1R ag: -3.6%; PTHR1 agonist: -12.7%; GLP1R inv ag: -19.6%; ALOX12 inh: 10µM*

Results for CCCCC(=O)NC(c1ccccc1Cl)c1ccc2cccnc2c1O (configuration not stated) ?
GLS inhibitor: 1.1%; Glioma ERSR ind: -4.6%; GLP1R ag: 0.5%; PTHR1 agonist: -7.6%; GLP1R inv ag: inconclusive; ALOX12 inh: 3.9%

What do the screens show for `Cc1ccc(CN2C(=O)NC3(CCCN(C(=O)c4cc5ccccc5[nH]4)C3)C2=O)cc1` (configuration not stated)?
ALOX12 inh: 12.6µM*

How did O=C(Nc1ccccc1N1CCCC1)c1ccco1 do in these assays?
GLS inhibitor: 9.0%; Glioma ERSR ind: -2.7%; GLP1R ag: 6.4%; PTHR1 agonist: -8.1%; GLP1R inv ag: 1.6%; ALOX12 inh: 35.9%

What do the screens show for `Cc1nn(-c2ccccc2)c(N2CCCC2)c1/C=N/NC(=S)Nc1cc(C(F)(F)F)ccc1Cl`?
GLS inhibitor: 12.8%; Glioma ERSR ind: 1.2%; GLP1R ag: -4.0%; PTHR1 agonist: inactive; GLP1R inv ag: inconclusive; ALOX12 inh: inconclusive

How did O=C(NCCc1ccncc1)Nc1ccc(Cl)c(Cl)c1 do in these assays?
GLS inhibitor: -12.7%; Glioma ERSR ind: -3.4%; GLP1R ag: -0.6%; PTHR1 agonist: inactive; GLP1R inv ag: inconclusive; ALOX12 inh: -9.3%

What do the screens show for `CCOc1cc(/C=C2\NC(=O)NC2=O)c(Br)cc1OC`?
ALOX12 inh: -0.9%

Results for Cc1ccc(-c2cc(C(=O)N3CCN(c4ncccn4)CC3)c3ccccc3n2)cc1 ?
GLS inhibitor: 0.9%; Glioma ERSR ind: -6.4%; GLP1R ag: -4.1%; PTHR1 agonist: -25.7%; GLP1R inv ag: inconclusive; ALOX12 inh: inconclusive

What do the screens show for `Cc1ccc(F)cc1NC(=O)c1ccn(Cn2nnc(-c3ccccc3)n2)n1`?
ALOX12 inh: -26.5%

What do the screens show for `Cc1cc(C(=O)O)ccc1NS(=O)(=O)c1ccc(S(=O)(=O)N2CCCCC2)cc1`?
ALOX12 inh: 34.7%

What do the screens show for `Cc1cccc(C)c1OCC(=O)NCc1nncn1C`?
ALOX12 inh: -20.8%

Results for Cc1nc(C)c(C(=O)Nc2ncc([N+](=O)[O-])s2)o1 ?
GLS inhibitor: -5.1%; Glioma ERSR ind: -16.4%; GLP1R ag: -3.2%; PTHR1 agonist: -33.4%; GLP1R inv ag: 3.98µM*; ALOX12 inh: inconclusive

What do the screens show for `N=C1C(c2nc3ccccc3s2)=C(O)CN1Cc1ccccc1`?
GLS inhibitor: -14.0%; Glioma ERSR ind: 0.1%; GLP1R ag: -6.3%; PTHR1 agonist: -2.7%[57.5 µM]; GLP1R inv ag: 17.3%; ALOX12 inh: 0.5%

Results for Nn1c(SCc2ncc(-c3ccccc3)o2)nnc1-c1ccccc1F ?
ALOX12 inh: 6.31µM*

How did O=C(O)c1cccc(-n2cccc2/C=C/[N+](=O)[O-])c1 do in these assays?
GLS inhibitor: 10µM*; Glioma ERSR ind: -0.7%; GLP1R ag: 0.0%; PTHR1 agonist: inactive; GLP1R inv ag: 4.5%; ALOX12 inh: -25.2%

What do the screens show for `CCCCc1cc(=O)oc2cc(OCC(=O)NCc3ccncc3)ccc12`?
ALOX12 inh: 6.1%

Results for C=C(C)Cn1c(N2CCN(CC(N)=O)CC2)nc2c1c(=O)[nH]c(=O)n2C ?
ALOX12 inh: -0.4%

How did COc1cc(/C=N/NC(=S)NCCN2CCOCC2)cc(OC)c1O do in these assays?
GLS inhibitor: 3.98µM*; Glioma ERSR ind: -3.3%; GLP1R ag: 8.6%; PTHR1 agonist: -3.1%; GLP1R inv ag: 10.7%; ALOX12 inh: -5.4%

How did C=C(C)CCC1(C)NC(=O)N(c2ccccc2)N1 (configuration not stated) do in these assays?
GLS inhibitor: -28.8%; Glioma ERSR ind: 1.1%; GLP1R ag: 0.5%; PTHR1 agonist: -13.4%; GLP1R inv ag: 10µM*; ALOX12 inh: inconclusive

What do the screens show for `CCCCN(C(=O)c1ccc(-c2ccc(Cl)cc2)o1)c1c(N)n(CCC)c(=O)[nH]c1=O`?
GLS inhibitor: 0.4%; Glioma ERSR ind: 0.5%; GLP1R ag: 3.1%; PTHR1 agonist: -20.1%; GLP1R inv ag: -6.4%; ALOX12 inh: 15.8µM*!

How did COc1cccc(NC(=O)C2(C)CCN2CCc2ccccc2)c1 (configuration not stated) do in these assays?
GLS inhibitor: -2.2%; Glioma ERSR ind: -2.6%; GLP1R ag: 4.9%; PTHR1 agonist: -12.6%; GLP1R inv ag: 11.2µM*; ALOX12 inh: -1.6%

How did CCCCn1nc(C(=O)Nc2nnc(Cc3ccccc3)s2)c2ccccc2c1=O do in these assays?
ALOX12 inh: -9.0%

Results for CCN(CC)CC#CCOC(c1ccccc1)c1ccccc1 ?
GLS inhibitor: 5.1%; Glioma ERSR ind: -3.7%; GLP1R ag: 10.8%; PTHR1 agonist: inactive; GLP1R inv ag: 5.62µM*; ALOX12 inh: inconclusive

How did CCc1nc(NCCCO)c(C#N)c2c1CCCC2 do in these assays?
ALOX12 inh: 21.3%

How did COc1ccc(OCCn2cc(C(=O)c3ccco3)c3ccccc32)cc1 do in these assays?
GLS inhibitor: -9.9%; Glioma ERSR ind: -4.0%; PTHR1 agonist: -66.9%; GLP1R inv ag: inconclusive; ALOX12 inh: -1.8%

What do the screens show for `CCOc1ccc(NC(=O)c2cc(-c3ccc[nH]3)n[nH]2)cc1`?
ALOX12 inh: -22.0%

What do the screens show for `Cc1oc(-c2ccccc2)nc1CC(=O)Nc1cc(S(=O)(=O)N2CCCCC2)ccc1N(C)C`?
ALOX12 inh: 18.9%
